Drawing on PubChem BioAssay, this text covers inhibition for 40 molecules.

SMILES strings stand for the structures. A number with no mark means an inactive call. The rule behind the calls is not given here.

The test deals with Pantothenate synthetase (Mycobacterium tuberculosis (strain ATCC 25618 / H37Rv)) (UniProt P9WIL5). Kind of test: Recombinant Mtb pantothenate synthetase (PanC) inhibitors, coupled enzyme, confirmatory (AID 375).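 Note: 0% = full reaction with vehicle and 100% = no enzyme background.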 The note with it: coupled enzyme assay; at 10 µM, active compounds read high.
Pantothenate synthetase (Mycobacterium tuberculosis (strain ATCC 25618 / H37Rv)), sequence (P9WIL5 whole entry, looked up): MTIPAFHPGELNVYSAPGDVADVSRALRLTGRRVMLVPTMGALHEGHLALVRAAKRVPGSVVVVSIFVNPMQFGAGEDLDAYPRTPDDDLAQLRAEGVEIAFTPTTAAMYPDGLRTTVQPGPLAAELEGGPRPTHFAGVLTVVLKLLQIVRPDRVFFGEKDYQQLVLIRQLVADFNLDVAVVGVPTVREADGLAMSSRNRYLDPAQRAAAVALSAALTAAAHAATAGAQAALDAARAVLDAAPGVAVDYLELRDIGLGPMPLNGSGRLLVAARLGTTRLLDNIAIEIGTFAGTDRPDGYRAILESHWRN
For the molecule `COc1ccc(C(=O)CN2C(=O)NC3(CCCc4ccccc43)C2=O)cc1OC` (stereo not given), the inhibition is 0%.
Consider `CC(C)Oc1ccc(C2C(C(=O)c3ccco3)=C(O)C(=O)N2CCCN(C)C)cc1` (stereo not given), for which the inhibition is 0%.
Take `CCCNC(=O)c1cc(S(=O)(=O)N2CCc3ccccc32)ccc1F`: the inhibition was 0%.
Take `CN(C)CCN1C(=O)C(O)=C(C(=O)c2cc3ccccc3o2)C1c1ccc(N(C)C)cc1` (stereo not given): the inhibition is 0%.
With `Cc1cc(C)nc(N2CCC(C(=O)NC3CCCCCC3)CC2)n1`, the inhibition is 1%.
Take `CCC1(NC(C)=O)CC2CC1CC2NC(C)=O` (stereo not given): the inhibition was 0%.
Regarding `Nc1ccc2[nH]ncc2c1`, the inhibition was 0%.
In the case of `Cc1ccc(C)c(N(CC(=O)NC2CCCC2)C(=O)CCCC(=O)Nc2ccccn2)c1`, the inhibition is 2%.
For the molecule `CCn1c(=O)c(=O)[nH]c2cc(C(=O)N3CCN(c4ccccc4F)CC3)ccc21`, the inhibition was 4%.
Regarding `CCOc1ccccc1N(C(=O)Cn1nnnc1-c1ccc(C)o1)C(CC)C(=O)NC(C)(C)C` (stereo not given), the inhibition is 0%.
Regarding `CC1(C)CC(=O)C(C(=O)CCCCC(=O)C2C(=O)CC(C)(C)CC2=O)C(=O)C1`, the inhibition is 0%.
Take `O=C(Nc1nnc(CCN2CCCCC2)s1)C1CCCCC1`: the inhibition was 0%.
As to `Cc1ccc(-c2nn(-c3ccccc3)cc2/C=C(\C#N)c2cccc(C#N)c2)o1`, the inhibition was 0%.
In the case of `CCS(=O)(=O)N1CCCC(C(=O)NCc2ccccc2Cl)C1` (stereo not given), the inhibition was 2%.
Consider `CC(=O)C1=C(NC(=O)c2ccccc2F)C[C@@H]2[C@H]1C2(C)C`, for which the inhibition was 0%.
For the molecule `CCCCCCCCCCCCCCCC(O)C(N)CO` (stereo not given), the inhibition is 0%.
On to `Cn1nnnc1SCC(=O)NC1CCCCC1`, for which the inhibition was 0%.
Take `COc1cc(C2Oc3cc(C4Oc5cc(O)cc(O)c5C(=O)C4O)ccc3OC2CO)ccc1O` (stereo not given): the inhibition was 0%.
Next, `Cn1c(=N)c(S(=O)(=O)c2ccccc2)cc2c(=O)n3ccccc3nc21`: 2%; `CCNCCNC(=O)c1c(O)c2ccccc2n(CC)c1=O`: 0%.
As for `Cn1c(=O)c2c(nc(CN3CCOCC3)n2CC(O)CO)n(C)c1=O` (stereo not given), the inhibition was 8%.
`CN(Cc1ccccc1)C(=O)c1ccccc1NC(=O)c1ccco1`: the inhibition is 0%.
As for `Clc1ccc(SCCCCn2ccnc2)cc1`, the inhibition was 8%.
With `COC(=O)c1cc(Br)c(=O)n(CCN2CCOCC2)c1`, the inhibition was 0%.
For the molecule `CC(=O)OCC[N+](C)(C)C`, the inhibition was 0%.
`O=C1c2ccccc2CN1CCNS(=O)(=O)c1ccc(Cl)cc1`: the inhibition is 9%.
As for `O=C(CCc1ccccc1)Nc1ccncc1`, the inhibition is 0%.
`C=CCSC1=C(C#N)C(c2ccccc2)CC(=O)N1` (stereo not given): the inhibition is 0%.
In the case of `O=C(CN1CCN(c2ncccn2)CC1)Nc1ccccc1-n1cccc1`, the inhibition was 0%.
Turning to `COc1cc2c(cc1OC)C(/C(C#N)=N\O)=NC(C)(C)C2`, the inhibition is 2%.
As to `Cn1c(=O)oc2cc(S(=O)(=O)N3CCC(C(=O)Nc4ccc(OC(F)(F)F)cc4)CC3)ccc21`, the inhibition was 0%.
`CC(=O)N1c2c(cc(Br)cc2S(=O)(=O)N2CCN(c3ccccn3)CC2)CC1C` (stereo not given): the inhibition was 0%.
For `COc1ccc(S(=O)(=O)N2CCN(CC(=O)Nc3ccc(C)c(F)c3)CC2)cc1`, the inhibition was 0%.
Next, `CC(C)COC(=O)N(C)c1ccc(C(O)(C(F)(F)F)C(F)(F)F)cc1`: 5%.
Next, `COc1ccc(N2CCN(c3oc(COc4ccccc4)nc3C#N)CC2)cc1`: 0%; `CC(C)OC(=O)c1cc(NC(=O)C2C3CCC(O3)C2C(=O)O)cc(C(=O)OC(C)C)c1` (stereo not given): 0%.
With `COC(=O)c1ccccc1NC(=O)c1cc(-c2ccc(OC)c(OC)c2)on1`, the inhibition is 0%.
With `CN1CCN(C(=O)c2ccccc2N(Cc2ccccc2)S(C)(=O)=O)CC1`, the inhibition was 0%.
The figure for `Nc1nc(-c2ccc(Br)s2)c(Br)s1` is 2%; for `O=C(C1CCCO1)N1CCN(Cc2nc3ccccc3c(=O)[nH]2)CC1` (stereo not given) it is 0%.
